Laboratory results as given in PubChem BioAssay.

test: fission yeast growth modulation, primary screen, strain 972, OD600, 24 h, no modulator (AID 1090);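 also: basal condition with compound alone and no growth modifier present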; conditions: S. pombe 972 growth, higher = more signal, called active from +8 up or from −8 down
Also: test concentration not given here.

z-score, inactive:
C[N+](C)(C)CCCCCCNC(=O)[C@H]1C[C@H]2C(=O)N3CCC[C@H]3C(=O)N2[C@H]1c1cccc(OCCO)c1 -0.486
C=C(C(=O)CC[C@H](OC(=O)c1cccnc1)c1ccc(OCCO)cc1)C(C)C -1.54
C=C(COC)C(=O)CC[C@H](OC(=O)c1ccccc1-c1ccccc1C(=O)O)c1ccc(CO)o1 0.436
COC(=O)[C@@]1(Cc2ccccc2)[C@H]2c3cc(C(=O)N4CCCC4)n(Cc4ccc(OC(F)(F)F)cc4)c3C[C@H]2CN1C(=O)c1ccccc1 1.5
CO[C@H]1O[C@H](CO)[C@@H](OC(=O)c2ccc(Br)cc2)[C@@H]2OC(=O)[C@H](Cc3cccc(Br)c3)C/C=C/C[C@@H](Cc3cccc(Br)c3)C(=O)O[C@@H]12 0.16
Cc1ccc(N2C(=O)c3ccccc3[C@](C)(C(=O)NC(C)C)[C@@H]2c2ccc(CO)cc2)nc1 -1.14
NC(=O)[C@@H]1[C@H]2C(=O)O[C@H](c3ccccc3)[C@H](c3ccccc3)N2[C@H](c2ccccc2OCCO)[C@@]12C(=O)Nc1ccc(C#CCCO)cc12 -0.145
O=C1O[C@H](c2ccccc2)[C@H](c2ccccc2)N2[C@H]1[C@@H](C(=O)N1CCN(c3ncccn3)CC1)[C@]1(C(=O)Nc3ccc(C#CCCO)cc31)[C@H]2c1ccc(OCCO)cc1 1.14
CCCC=C(CCC)[C@@H](NS(=O)(=O)c1cccc2cccnc12)c1ccc(C(=O)OC)cc1 -0.271

test: S. cerevisiae growth modulation with rapamycin, primary screen, strain BY4716, OD600, 96 h (AID 1091); conditions: higher = more signal, called active from +8 up or from −8 down

z-score, inactive:
O=C1C[C@@](C(=O)O)(c2ccc([N+](=O)[O-])cc2)[C@@H](c2ccc(CO)cc2)N1CC12CC3CC(CC(C3)C1)C2 0.117
Cc1ccc(S[C@]2(C(=O)O)CC(=O)N(Cc3ccccc3C(F)(F)F)[C@@H]2c2ccc(CO)cc2)cc1 0.124
COC(=O)c1ccc(OC)c(/C=C\CC(CCc2ccccc2)OC(C)=O)c1 (stereo not given) -0.21
C#CCNS(=O)(=O)N(C)C 0.689
O=C1CSC(c2cccc([N+](=O)[O-])c2)N1c1ccccc1 (stereo not given) 1.09
CCN(CC)c1ccc(N2CC=CC34O[C@@H]5/C=C\CCCOC(=O)C5[C@H]3C(=O)N(CCCCCO)[C@@H]4C2=O)cc1 (stereo not given in full) -0.624
OCc1ccc(-c2cc[n+](Cc3cccc(OC(F)(F)F)c3)cc2)cc1 5.75
COCC1=C([C@H](O)CCc2ccccc2)[C@H](CO)[C@@H]2C(=O)N(C)C(=O)[C@@H]2C1 0.165
COC(=O)[C@@]1(Cc2ccc(F)cc2)[C@H]2c3cc(C(=O)N(C)C)n(Cc4ccc(C)c(F)c4F)c3C[C@H]2CN1C(=O)c1ccccc1 0.934
CCOC(=O)C[C@H]1[C@H](OC(=O)c2ccc(C(=O)c3ccccc3)cc2)[C@@H](NC(=O)C2CCCCC2)c2cc(OCCCO)ccc2N1C(=O)Cc1ccc(OC)cc1 -0.0492
CCCN1C(=O)[C@@]2(Cc3ccccc3)N=C(c3ccc(OCCCO)cc3)O[C@H]2c2ccccc21 1.52
O=C1C2C=CC(C(O)c3ccccn3)N(Nc3ccccc3)C2C(=O)N1c1ccccc1 (stereo not given) 0.391
COc1cc(C(O)C2C=CC3C(=O)N(C)C(=O)C3N2NC(=O)OC(C)(C)C)cc(OC)c1OC (stereo not given) 1.15
COCC(=C=CC[C@@H](O)c1ccccc1OCCO)C[C@@H](O)c1ccccn1 -0.856
C[N+](C)(C)CCCC[C@@H]1NC(=O)[C@@H]2C[C@H](C(=O)O)[C@H](c3cccc(OCCO)c3)N2C1=O 0.167
C=CCC(OC(C)=O)[C@@H]1[C@@H](N(Cc2ccc(-c3cccc(C(F)(F)F)c3)o2)C(=O)c2cccc3ccccc23)c2cc(OCCCO)ccc2N1C(=O)c1ccc(-c2ccccc2)cc1 (stereo not given in full) -0.0038
COCCCNC(=O)[C@@]1(C)c2ccccc2C(=O)N(c2ccc(C)cn2)[C@H]1c1ccc(CO)cc1 -1.67
COCCCNC(=O)[C@@]1(Cc2ccccc2CN=[N+]=[N-])N=C(c2ccc(OCCCO)cc2)O[C@H]1c1ccccc1N=[N+]=[N-] 2.08
CC1(C)[C@@H]2CC(C(O)C3C=CC4C(=O)N(c5ccccc5)C(=O)C4N3Nc3ccccc3F)=C[C@@H]1C2 (stereo not given in full) -0.382
CCOC(=O)C[C@H]1[C@H](OC(=O)Cc2ccc3c(c2)OCO3)[C@@H](NC(=O)c2ccccc2)c2cc(OCCCO)ccc2N1C(=O)c1ccc2ccccc2n1 -0.433
C=CC[C@]1(C(=O)NCC(O)CO)N=C(c2ccc(OCCCO)cc2)O[C@H]1c1ccccc1N=[N+]=[N-] (stereo not given in full) -0.325
C=C(COC)C(=O)CC[C@H](OC(=O)c1ccccc1-c1ccccc1C(=O)O)c1ccc(OCCO)cc1 -0.509
COC(=O)[C@@]1(Cc2ccc(OC)cc2)[C@H]2c3cc(C(=O)N(C)C)n(Cc4cc(F)c(F)c(F)c4)c3C[C@H]2CN1C(=O)c1ccccc1 4.07
C=CCC(OC(C)=O)[C@@H]1[C@@H](N(Cc2ccc(-c3ccccc3)cc2)C(=O)Cc2ccc(OC)cc2)c2cc(OCCCO)ccc2N1C(=O)c1ccc(-c2ccccc2)cc1 (stereo not given in full) -0.542
COc1ccc(CCNC(=O)[C@@H]2c3ccccc3C(=O)N(Cc3ccccc3)[C@H]2c2ccc(CO)cc2)cc1 -0.332
COC(=O)C(CC#Cc1ccc2c(c1)[C@]1(C(=O)N2)[C@H](c2ccccc2OCCO)N2[C@H](c3ccccc3)[C@H](c3ccccc3)OC(=O)[C@H]2[C@@H]1C(=O)Nc1nc2ccccc2s1)C(=O)OC 1.36
COc1cc2c(cc1OC)CN(C(=O)[C@@H]1[C@H]3C(=O)O[C@H](c4ccccc4)[C@H](c4ccccc4)N3[C@H](c3ccc(OCCO)cc3)[C@@]13C(=O)Nc1ccc(C#CCCO)cc13)CC2 3.2
C[N+](C)(C)CCCCCCNC(=O)[C@H]1C[C@H]2C(=O)N3CCC[C@H]3C(=O)N2[C@H]1c1cccc(OCCO)c1 0.0309
C=C(C(=O)CC[C@H](OC(=O)c1cccnc1)c1ccc(OCCO)cc1)C(C)C 0.905
C=C(COC)C(=O)CC[C@H](OC(=O)c1ccccc1-c1ccccc1C(=O)O)c1ccc(CO)o1 0.526
COC(=O)[C@@]1(Cc2ccccc2)[C@H]2c3cc(C(=O)N4CCCC4)n(Cc4ccc(OC(F)(F)F)cc4)c3C[C@H]2CN1C(=O)c1ccccc1 3.42
CO[C@H]1O[C@H](CO)[C@@H](OC(=O)c2ccc(Br)cc2)[C@@H]2OC(=O)[C@H](Cc3cccc(Br)c3)C/C=C/C[C@@H](Cc3cccc(Br)c3)C(=O)O[C@@H]12 -0.0347
Cc1ccc(N2C(=O)c3ccccc3[C@](C)(C(=O)NC(C)C)[C@@H]2c2ccc(CO)cc2)nc1 -1.8
NC(=O)[C@@H]1[C@H]2C(=O)O[C@H](c3ccccc3)[C@H](c3ccccc3)N2[C@H](c2ccccc2OCCO)[C@@]12C(=O)Nc1ccc(C#CCCO)cc12 2.38
O=C1O[C@H](c2ccccc2)[C@H](c2ccccc2)N2[C@H]1[C@@H](C(=O)N1CCN(c3ncccn3)CC1)[C@]1(C(=O)Nc3ccc(C#CCCO)cc31)[C@H]2c1ccc(OCCO)cc1 4.15
CCCC=C(CCC)[C@@H](NS(=O)(=O)c1cccc2cccnc12)c1ccc(C(=O)OC)cc1 0.823
